An excerpt weighted towards active compounds, which were near 1.2% of everything screened.
RAD52 inh – RAD52 DNA annealing inhibitors, primary screen, biochemical, FRET, single point, set 2. AID 651710, 2012. inhibition, % at 18.7 µM. recombinant RAD52 DNA annealing, FRET fluorescence. actives 0.46% (n = 360,000);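 active means every replicate showing at least 50% inhibition; inconclusive means mean inhibition at least 50% but not in every replicate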
Target sequence (P43351 whole entry, looked up): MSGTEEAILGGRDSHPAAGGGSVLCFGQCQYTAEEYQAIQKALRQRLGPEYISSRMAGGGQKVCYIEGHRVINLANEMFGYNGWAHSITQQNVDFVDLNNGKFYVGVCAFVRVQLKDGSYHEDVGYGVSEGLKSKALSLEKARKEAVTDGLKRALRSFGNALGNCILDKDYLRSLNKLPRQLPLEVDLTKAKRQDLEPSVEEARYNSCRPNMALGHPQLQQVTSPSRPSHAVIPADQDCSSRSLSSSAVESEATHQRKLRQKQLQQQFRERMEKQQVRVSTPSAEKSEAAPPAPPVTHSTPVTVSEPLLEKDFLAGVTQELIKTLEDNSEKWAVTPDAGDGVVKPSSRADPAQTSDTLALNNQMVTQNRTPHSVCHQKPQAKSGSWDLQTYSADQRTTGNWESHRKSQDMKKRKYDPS
RAD54 branch – inhibitors of human RAD54 branch migration, primary screen, biochemical, fluorescence, single point | inhibition, % at 10.4 µM | RAD54 Holliday junction branch migration, FAM/BHQ fluorescence | DNA repair and recombination protein RAD54-like (Homo sapiens), Q92698 | AID 602329, 2012 | actives 0.14% (n = 360,000);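 active means mean normalized replicate activity at least 40 and at least half of replicates scoring 40 or more; inconclusive means only one of the two criteria met; inactive means mean below 40 and under half of replicates reaching 40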;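 further: 0% = median of neutral control wells and 100% = median of positive control wells; inhibitors cause a drop in the FAM fluorescence signal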
AF4-AF9 inh – inhibitors of AF4 peptide binding to AF9, primary screen, biochemical, AlphaScreen, biotin-AF4 peptide, FLAG-AF9, single point; actives 0.47% (n = 350,000); AID 651704, 2012; inhibition, % at 10 µM; Protein AF-9 (Homo sapiens), P42568;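 active means every replicate reaching a set inhibition limit, whatever the replicate mean, cut at about 25% in these data; inconclusive means mean inhibition reaches that limit but some replicates miss it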;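 further: 0% = plate neutral control median and 100% = total signal loss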
Glyco luc inh – increase of ERlucT glycosylation luciferase signal, primary screen, N-linked glycosylation inhibitor project, D54 ERlucT cells, luminescence, set 2; actives 0.23% (n = 360,000); reporter increase, % at 12.5 µM; D54 ERlucT glycosylation luciferase reporter, 24 h; percent of 100 nM tunicamycin response;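 active means mean luciferase reporter signal, scaled so untreated is 0 and the glycosylation-blocking control 100, at or above a set limit in every replicate; inconclusive means mean reaches the limit but not every replicate does; inactive means mean below the limit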;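 further: luciferase carries N-glycosylation sites so blocking glycosylation raises the light; 0% = median of neutral control wells and 100% = median of 100 nM tunicamycin wells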
Casp6 inh – human caspase-6 inhibitors, primary screen, biochemical, VEID-R110 fluorescence, single point, set 2; AID 686996, 2013; inhibition, % at 12.5 µM; purified caspase-6, Z-VEID-R110 cleavage fluorescence; actives 0.53% (n = 350,000);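 active means mean inhibition across replicates at least about 35%, with every replicate also reaching that limit, limit read from the data; inconclusive means only one of the two criteria met; inactive means neither criterion met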;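 further: 0% = median of neutral control wells and 100% = no fluorescence left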
Active calls of the source: *; i = inactive; ? = inconclusive; · = not tested or not shown.

SMILES | RAD52 inh | RAD54 branch | AF4-AF9 inh | Glyco luc inh | Casp6 inh
Cc1ccc(S(=O)(=O)/N=C2/NC(=O)/C(=C/c3cc([N+](=O)[O-])ccc3O)S2)cc1 | i | -58 | 1 | 2 | 37*
COc1ccc2c3c(n(C)c2c1)[C@@H](CO)NCC31CN(C(C)=O)C1 | · | · | 0 | · | ·
Cc1ccc(Nc2nc(NCCO)c3ccccc3n2)cc1C | 27 | 22 | 18 | -14 | 13
COc1ccc2c3c(n(C)c2c1)[C@@H](CO)N(Cc1ccc(F)cc1)CC31CN(CC2CC2)C1 | 16 | · | 6 | · | 1
COc1ccc(CN(C)C[C@H]2Oc3c(NS(=O)(=O)c4cccs4)cccc3C(=O)N([C@H](C)CO)C[C@H]2C)cc1 | 0 | -6 | 2 | · | -1
O=C(Nc1cccc(CNCCc2c[nH]c3ccccc23)c1)c1ccccc1Cl | -5 | 10 | 35* | 1 | -9
CCNC(=O)C[C@H]1C=C[C@@H](NC(=O)C2CCC2)[C@@H](CO)O1 | 9 | 5 | -3 | · | -6
CN(C)CCCNC(=O)/C(=C/c1ccc(-c2ccc([N+](=O)[O-])cc2)o1)NC(=O)c1ccccc1 | 32 | 34 | 4 | -9 | -12
O=C(CN1C(=O)/C(=C\c2ccco2)SC1=S)Nc1ccc(O)cc1C(=O)O | -123 | -33 | 1 | 3 | 73*
COc1ccc(CN2C[C@H](O)COC[C@H]3O[C@@H](CC(=O)NCCN4CCCC4)CC[C@@H]32)cc1 | · | -11 | · | · | ·
O=C(C[C@H]1CC[C@H]2[C@@H](COC[C@@H](O)CN2C(=O)c2ccncc2)O1)NC1Cc2ccccc2C1 | 13 | 0 | -1 | · | 1
CCNC(=O)[C@H]1[C@H](CO)[C@H]2Cn3c(ccc(-c4ccccc4F)c3=O)[C@H]2N1CC | -6 | 2 | -1 | · | -3
COc1cc(-c2cnc3c(NC(C)=O)cc(-c4ccccc4CN(C)C)cn23)cc(OC)c1OC | -39 | 11 | 7 | 40* | 4
O=c1[nH]c(Sc2ccc([N+](=O)[O-])cc2[N+](=O)[O-])nc2ccccc12 | -20 | -3 | 4 | 10 | 1
NS(=O)(=O)c1ccc2c(c1)C(=NO)c1cc(S(N)(=O)=O)ccc1-2 | -5 | 3 | 3 | 1 | 2
CCC(CO)Oc1cc(NC(=O)c2ccc(N)cc2)c2ncn(C(C)C)c2c1 (centres undefined) | 2 | -17 | 4 | 2 | 38*
COc1ccc2c3c(n(C)c2c1)[C@H](CO)N(C(=O)NC1CCCC1)CC31CCN(C)CC1 | 0 | · | 8 | · | -4
O=C(CSc1cccc[n+]1[O-])Nc1ccc(Cl)cc1F | -4 | -5 | -3 | 3 | 37*
CC(C)CN(C(=O)c1cccc(S(=O)(=O)N2CCN(Cc3ccccc3)CC2)c1)C1CCS(=O)(=O)C1 (centres undefined) | 15 | -8 | 28* | 1 | -100
O=C(C[C@H]1CC[C@@H]2[C@H](COC[C@@H](O)CN2C(=O)Nc2ccc(F)cc2)O1)NCCCN1CCOCC1 | 21 | -5 | -35 | · | 5
CC#C[C@]1(O)CC[C@H]2[C@@H]3CCC4=CC(=O)CCC4=C3[C@@H](c3ccc(N(C)C)cc3)C[C@@]21C | -8 | 17 | 33* | -4 | 1
O=C(NC1CCCCC1)N[C@H]1C=C[C@@H](CC(=O)N2CCOCC2)O[C@@H]1CO | 4 | 7 | -6 | · | 37*
CN(C)C(=O)[C@H]1[C@H](CO)[C@H]2Cn3c(ccc(C4=CCCCC4)c3=O)[C@@H]1N2C | 63* | 5 | 2 | · | 0
Cc1cccc(-c2ccc([C@H]3[C@H]4CN(C(=O)c5cccnc5)CC(=O)N4[C@H]3CO)cc2)c1 | -9 | · | 36* | · | 2
Cc1ccc(-n2nc(C)c(NC(=O)CCl)c2C)cc1 | · | -4 | · | 55* | ·
SMILES | RAD52 inh | RAD54 branch | AF4-AF9 inh | Glyco luc inh | Casp6 inh
CC1CCCCN1S(=O)(=O)c1cnc(Cl)c(Br)c1 (centres undefined) | -5 | · | -6 | -2 | 1
NNC(=O)c1ccc(OCC2CC(c3ccc(Cl)cc3)=NO2)cc1 (centres undefined) | -14 | 0 | -4 | 52* | -4
CCc1cccc(NC(=O)c2cc(S(=O)(=O)N3CCCCC3)ccc2N2CCOCC2)c1 | -5 | -3 | -4 | -5 | -4
COC(=O)c1c(NC(=O)/C=C/C(=O)O)sc(C)c1-c1ccc(C(C)C)cc1 | -27 | · | -2 | 3 | 37*
O=C1C=C(N2CCOCC2)c2ccccc2C1=O | -5 | 10 | 3 | -21 | 100*
S=c1[nH]nc(-c2ccco2)n1/N=C/C=C/c1ccco1 | -18 | · | -4 | -1 | 70*
C[C@H](CO)N1C[C@H](C)[C@H](CN(C)Cc2ccc(C(=O)Nc3ccccc3N)cc2)Oc2ccc(NC(=O)Cc3ccccc3)cc2CC1=O | -18 | · | -7 | · | 2
O=C(CSc1nc2cc(Cl)ccc2s1)N1CCN(C(=O)c2ccco2)CC1 | · | · | · | 0 | ·

Source: PubChem BioAssay (Broad Institute)
